Most compounds without a hit are left out; they make up all but 19% or so of the library.
DT40 TDP1 no CPT: qHTS for Inhibitors of human tyrosyl-DNA phosphodiesterase 1 (TDP1): qHTS in cells in absence of CPT. AID 686978, 2013. DT40 Tdp1-/- hTDP1 cells, no CPT, ATP luminescence, 48 h. hit rate 15% among 420,000. Potency, µM (series often up to 46.2 µM), without a hit: top-dose activity change, negative = growth inhibition, usual class: inhibitors; also: potency is read from the fitted curve at half-maximal effect; nearly all actives have a fitted effect of over 55% in size
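Cells were dispensed at 400 per well, compounds added by pin tool, plates incubated ≥48 hr at 37 °C, then CellTiter-Glo added for 30 min at room temperature before luminescence reading. Line: DT40 Tdp1-/- complemented with hTDP1; camptothecin omitted.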
HT1080 IDH1KD tx: toxicity to HT-1080 IDH1 knockdown cells (counter line) | HT-1080 IDH1 knockdown viability, ATP luminescence, 48 h | Potency, µM (doses to about 46.1 µM), for the others: at the top dose activity, negative = toxicity, most hits filed as cytotoxic | hit rate 2% among 360,000 | AID 686971;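 also: potency is read from the fitted curve at half-maximal effect; 0% = DMSO wells and -100% = cell-free medium wells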
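Using the IDH1-knockdown HT-1080 line run in the same batch and compound series as the NT line, viability after 48 h at 37 °C was determined by CellTiter-Glo luminescence and expressed as % activity.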
DT40 TDP1 CPT: growth inhibition of DT40 Tdp1-/-;hTDP1 cells with camptothecin (screen for TDP1 inhibitors); Potency, µM (top dose mostly 46.2 µM), for inactives: at the top dose activity change, negative = growth inhibition, usual class: inhibitors; chicken DT40 Tdp1-/-;hTDP1 cells + 20 nM CPT, ATP luminescence, 48 h; hit rate 12% among 420,000; also: potency is read from the fitted curve at half-maximal effect; nearly all actives have a fitted effect of over 55% in size
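Chicken DT40 Tdp1-/- cells stably complemented with human TDP1 were seeded at 400 cells/well in medium containing 20 nM camptothecin, exposed to pin-transferred compounds, and grown at 37 °C for at least 48 hr. Viability was read as ATP luminescence.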
ELG1 repair inh: blocks ELG1-dependent DNA repair in HEK293T cells; HEK293T ELG1-luciferase reporter, luminescence, 16 h; DNA damage induced by 5-fluorouridine; Potency, µM (doses to about 46.1 µM), inactives show top-dose activity change, negative = inhibition, hits mostly inhibitors; hit rate 2.3% among 330,000; AID 504467; also: potency is read from the fitted curve at half-maximal effect; nearly all actives have a fitted effect of over 55% in size
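In this reporter screen, reduction of luminescence relative to DMSO vehicle indicated activity. Compounds and 5-fluorouridine were added together to 2,000 cells per well, incubated for 16 hr at 37 °C, then developed with ONE-Glo.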
HT1080NT lethal: kills 2HG-producing HT-1080-NT fibrosarcoma cells; HT-1080-NT fibrosarcoma viability, CellTiter-Glo ATP luminescence, 48 h; Potency, µM (doses to about 46.1 µM), for inactives: at the top dose activity, negative = less viability, hits mostly cytotoxic; hit rate 1.6% among 360,000;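 also: NT is the 2HG producing partner of a matched IDH1 knockdown line; potency is read from the fitted curve at half-maximal effect; 0% = DMSO-treated cells and -100% = media-only wells without cells; nearly all actives have a fitted effect of over 55% in size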
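Read-out is CellTiter-Glo luminescence after 10 minutes at room temperature, following 48 hours' compound treatment of HT-1080-NT cells (750 cells/well, RPMI, 5% FBS, 37 degrees C).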
IL-1B inflam inh: blocks inflammasome-driven IL-1 beta release | THP-1 LPS/ATP IL-1B secretion, AlphaLISA, 16 h; stronger effect = lower value | activity change, % at 57.5 µM | hit rate 4.7% among 360,000 | AID 743279; in the data active = activity change below about -50%; inconclusive = mostly about -30% to -49%
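THP-1 cells pretreated 1 hr with compounds (up to 57.5 uM final), then stimulated with LPS (250 ng/mL final) plus ATP (1.25 mM final); secreted IL-1B measured by AlphaLISA after 16 hr, decreased signal indicating inhibition.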
* marks the source's active call; other numbers are inactive results; i = inactive; ? = inconclusive; · = no result given. Unless noted, calls follow the shape of the dose curve; as a rule, active = well fitted curve in the direction sought with a large enough effect; inconclusive = small, poorly fitted or top-dose-only effect, or another doubt; inactive = no such curve, though single readings can be large; an effect the other way counts as inactive or inconclusive. Unless noted, % is scaled to controls: 0 for no effect and ±100 for the full control effect.

SMILES	DT40 TDP1 no CPT	HT1080 IDH1KD tx	DT40 TDP1 CPT	ELG1 repair inh	HT1080NT lethal	IL-1B inflam inh
COc1ccc(C2CC(=O)c3cc(-c4nc(-c5ccc(Cl)cc5)cs4)c(=O)[nH]c3C2)cc1OC (centres undefined)	?	·	-26.6%	·	·	·
O=C1CCCCCN1C(=O)c1ccccc1	-7.9%	15.2%	-9.4%	·	12.8%	9.4
CN1CCN(C(=O)c2ccc(S(=O)(=O)N(C)c3ccccc3)cc2)CC1	-0.5%	11.3%	-15.2%	·	13.3%	-6.5
COc1ccc(-c2csc3nc(C)n(-n4cccc4)c(=O)c23)cc1OC	23.1µM*	-13.8%	16.4µM*	-0.7%	-4.9%	20.7
OCC(O)C(O)C(O)C(O)C(O)CO (centres undefined)	11.3%	·	-4.2%	·	·	·
CN(CC(=O)Nc1cccnc1)S(=O)(=O)c1ccc(Br)cc1	-20.2%	9.3%	-24.3%	3.4%	4.2%	i
FC(F)(F)c1cccc(NC(=S)N2CCN(c3cccc(C(F)(F)F)c3)CC2)c1	14.6µM*	?	?	15.5%	-19.5%	-1.8
CCOC(=O)C1CCN(c2nc3ccccc3nc2Cl)CC1	-10.9%	·	0.1%	·	·	·
CCCCN(C(=O)Cc1ccc(S(=O)(=O)N2CCOCC2)s1)c1ccccc1	20.6µM*	8.3%	?	-6.4%	1.2%	22.4
COCCNC(=O)c1c(N)n(/N=C/c2ccc(F)cc2)c2nc3ccccc3nc12	?	10.2%	?	0.0%	6.8%	-25.8
O=C(Cc1cccs1)Nc1nc2c(s1)CCCC2	?	1.12µM*	?	?	?	-10.6
O=C1N=C(N2CCN(c3ccccc3)CC2)S/C1=C/c1ccco1	?	9.3%	-25.7%	-22.5%	11.4%	0.0
COc1ccc(S(=O)(=O)Nc2cccc(S(=O)(=O)N(C)C)c2)cc1[N+](=O)[O-]	-6.9%	-6.5%	5.7%	·	-5.7%	28.7
CC1=CC(=O)CC(C)(C)C1(O)/C=C/C(C)=C\C(=O)O (centres undefined)	-10.2%	·	-4.5%	·	·	·
C/C(=N\NC(=O)c1c(Cl)c(C)nn1C)c1cccc(NC(=O)c2cccc(F)c2)c1	23.1µM*	-1.4%	?	?	-3.3%	i
COCCn1c(=O)c(CCc2ccccc2)nc2cnc(N(C)C)nc21	-2.5%	·	10.0%	·	·	·
COc1ccc(CN2C(=O)c3ccccc3C(/C=N/OCc3ccc(Cl)cc3)C2=O)cc1 (centres undefined)	11.6µM*	?	13µM*	3.0%	-29.6%	7.8
CCOC(=O)c1ccc(NC(=O)Nc2cc3c(cc2N2CCCC2)n(C)c(=O)n3C)cc1	23.1µM*	·	?	·	·	·
CC(NS(=O)(=O)OCC(Cl)(Cl)Cl)c1ccc(C(C)(C)C)cc1 (centres undefined)	?	29.1µM*	16.4µM*	-29.6%	?	-72.1*
CC[C@@](N)(C(=O)O)c1ccc(C(=O)O)cc1	-0.7%	·	-3.2%	·	·	·
Cc1ccc(NC(=O)Cn2cc(C(=O)c3ccco3)c3ccccc32)cc1C	18.4µM*	·	?	·	·	·
CCS(=O)(=O)Nc1cccc(-c2ccc3nnc(-c4cccnc4)n3n2)c1	?	-24.4%	20.6µM*	-8.1%	-17.3%	-53.7*
COCC1CCN(C(=O)c2cc(COc3ccc4c(c3)CCCC4)on2)C1 (centres undefined)	-26.2%	-1.7%	?	5.8%	-5.3%	-62.0*
COc1ccccc1NC(=O)Nc1nc(C(N)CCc2ccccc2)cs1 (centres undefined)	13µM*	?	?	·	23.1µM*	-29.0
CC(=O)Oc1ccc(Nc2ccccc2)cc1	?	?	18.4µM*	-14.7%	-14.5%	0.0
SMILES	DT40 TDP1 no CPT	HT1080 IDH1KD tx	DT40 TDP1 CPT	ELG1 repair inh	HT1080NT lethal	IL-1B inflam inh
C=CCC1(C#N)C(SC)=NC2=C(C(=O)CC(C)(C)C2)C1c1ccc(Br)cc1 (centres undefined)	?	-12.4%	?	8.2%	-0.6%	0.6
Cc1cc(C)cc(OCC(=O)N(C)CC(=O)Nc2ccc(Cl)c(C(F)(F)F)c2)c1	?	-24.2%	?	-24.3%	-1.7%	-78.2*
COc1ccc2c(c1)CCc1c(C(=O)N3CCOCC3)noc1-2	-32.5%	-22.2%	-26.9%	?	-12.8%	-18.3
COCCOC1CCN(Cc2cn(Cc3ccccc3)nc2-c2cc3ccccc3o2)CC1	16.4µM*	-14.6%	?	?	0.0%	-12.7
CCC1=Nc2cc(C(=O)N3CCC(C)CC3)ccc2Sc2ccc(C)cc21	16.4µM*	·	16.4µM*	·	·	·
CCCCC(=O)NC(=S)NNC(=O)c1ccc(OC)cc1	3.26µM*	?	4.61µM*	?	?	205.5
Cc1ccc(-c2noc(CNC(=O)c3ccc(C)c(Cl)c3)n2)cc1	23.1µM*	·	?	·	·	·
CCCN(CCC)CCCNC(=O)c1ccc2c(c1)N(CC)C(=O)c1ccccc1S2=O (centres undefined)	-13.8%	-18.8%	-3.8%	25.8%	-2.2%	43.8
CCn1cc(/C=C(\NC(=O)c2ccccc2Cl)C(=O)N2CCN(C)CC2)c2ccccc21	?	-8.6%	-21.6%	6.9%	-22.2%	-1.2
CCc1cc(C(=O)NCC2Cc3cccc(-c4ccc(C(=O)OC)cn4)c3O2)no1 (centres undefined)	-5.5%	·	5.2%	·	·	·
C[C@@]12C(=O)N(CCO)CC(=O)N1[C@H](/C=C/c1ccccc1)[C@@H]1C(=O)N(c3ccccc3)C(=O)[C@@H]12	0.3%	-2.6%	3.3%	-9.5%	4.0%	-0.4
COCc1c(Br)c(C)nc2sc3c(=O)n(-c4cccc(Br)c4)nnc3c12	0.0%	·	-1.7%	·	·	·
COc1ccc(Cc2nc3c4c(ncn3n2)Oc2ccc3ccccc3c2C4c2ccc(OC)c(OC)c2)cc1 (centres undefined)	-36.4%	7.2%	-3.3%	?	1.6%	0.0
CCc1ccc2c(c1)cc(CN(C(=S)Nc1cccc(C)c1)C1CC1)c1nnnn12	?	3.6%	?	-14.1%	-16.4%	5.3
Cc1cc(NC(=O)/C=C/c2ccc(F)cc2)n(-c2nc3ccccc3[nH]2)n1	14.6µM*	-3.1%	?	18.8%	-12.7%	7.0
Cc1cc(C)c(S(=O)(=O)Nc2ccccc2-c2ccccc2)c(C)c1	20.6µM*	-20.0%	?	-4.2%	-2.2%	i
CCN(CC)c1ccc(CNc2ccc3c(c2)ncn3CC)cc1	-26.3%	0.3%	?	1.3%	0.5%	-96.0*

Assay outcomes (PubChem)
